From PubChem BioAssay (EPA / NIEHS) come the findings set out here.

Assay [1] in a line: APR_HepG2_CellCycleArrest_24hr: Apredica 24-hour HepG2 Assay for Cell Cycle Arrest (AID 2282905).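 Note: cell cycle arrest scored as ratio of 2N to 4N nuclear DNA content.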 The settings on record: imaging, actives raise or lower the signal. An outline of the steps: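 Compounds at 0.39–200 uM (0.5% DMSO) for 24 h, then fixed and Hoechst 33342 stained. Cell-cycle analysis of nuclear DNA content by high-content imaging, fitted bidirectionally versus DMSO.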

Assay [2] in a line: APR_HepG2_NuclearSize_24hr: Apredica 24-hour HepG2 Assay for Nuclear Size (AID 2282907). The settings on record: high-content imaging, actives raise or lower the signal. Put shortly:
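HepG2 cells exposed 24 h to compounds at 0.39–200 uM (0.5% DMSO), fixed, Hoechst 33342 stained and imaged at 20x; nuclear diameter measured by automated image analysis, fitted bidirectionally against DMSO controls.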

Assay [3] is described as follows: APR_HepG2_CellLoss_24hr: Apredica 24-hour HepG2 Assay for Cell Loss (AID 2282908).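 For AC50: fit in both directions so a hit may be cell loss or gain.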 The settings on record: high-content imaging. Put shortly: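 HepG2 cells exposed 24 hr to 0.39–200 uM compound in duplicate at 0.5% v/v final DMSO. Cells fixed in 3.7% formaldehyde and Hoechst 33342-stained. Cell number came from nuclear imaging at 20x. Bidirectional fit versus DMSO.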

The nature of assay [4]: APR_HepG2_MicrotubuleCSK_24hr: Apredica 24-hour HepG2 Assay for Microtubule CSK Stabilty (AID 2282909). The conditions noted are these: HepG2 microtubule cytoskeleton imaging, actives raise or lower the signal. An outline of the steps:
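HepG2 cells were treated 24 hr with compound at 0.39–200 uM in duplicate (0.5% DMSO final), then fixed and permeabilized. Alpha-tubulin immunofluorescence was imaged by high-content microscopy, with bidirectional fitting against DMSO and taxol as positive control.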

Assay [5] is described as follows: APR_HepG2_MitoticArrest_24hr: Apredica 24-hour HepG2 Assay for Mitotic Arrest (AID 2282910). The conditions noted are these: high-content imaging, actives raise or lower the signal. Put shortly:
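Compounds are dosed onto HepG2 cells across ten concentrations up to 200 uM for 24 hr. Cells are then fixed in 3.7% formaldehyde, permeabilised, and labelled for phospho-histone H3 and nuclei; images are scored by cell cycle analysis and fitted bidirectionally relative to DMSO.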

A short description of assay [6]: APR_HepG2_MitoMembPot_24hr: Apredica 24-hour HepG2 Assay for Mitochondrial Membrane Potential (AID 2282911). The conditions noted are these: imaging, actives raise or lower the signal. An outline of the steps:
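HepG2, 24 hr dosing, 10 concentrations 0.39–200 uM, 0.5% DMSO final. Live-cell MitoTracker Red CMXRos 250 nM 30 min, then 3.7% formaldehyde fix. HCS fluorescence imaging, 20x; bidirectional fit vs DMSO baseline.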

Assay [7] is described as follows: APR_HepG2_MitoMass_24hr: Apredica 24-hour HepG2 Assay for Mitochondrial Mass (AID 2282912). The settings on record: high-content imaging, actives raise or lower the signal. Put shortly: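 HepG2 cells exposed 24 hr to 0.39–200 uM compound, 0.5% v/v DMSO, in duplicate. Stained before fixation with 250 nM MitoTracker Red CMXRos for 30 min, then imaged at 20x with Hoechst nuclei. Fitted in both directions against DMSO.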

Assay [8] can be described thus: APR_HepG2_p53Act_24hr: Apredica 24-hour HepG2 Assay for p53 Activation (AID 2282913).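 Note: p53 protein immunofluorescence averaged per cell in HepG2 with Hoechst nuclei.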 The settings on record: high-content imaging, actives raise or lower the signal. Put shortly: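 Read-out: Cy5 immunofluorescence for p53 in fixed, permeabilized HepG2, imaged by HCS with Hoechst-defined nuclei. Dosing was 24 hr at 0.39–200 uM in 0.5% DMSO. Curves were fitted bidirectionally relative to DMSO.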

The nature of assay [9]: APR_HepG2_CellLoss_72hr: Apredica 72-hour HepG2 Assay for Cell Loss (AID 2282915). The settings on record: high-content imaging. An outline of the steps:
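Cell number comes from Hoechst 33342-labelled nuclei, imaged at 20x after 3.7% formaldehyde fixation. Dosing was 0.39–200 uM, ten concentrations in duplicate, 0.5% DMSO final, for 72 h. Bidirectional fit relative to DMSO baseline.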

Assay [10] can be described thus: APR_HepG2_P-H2AX_72hr: Apredica 72-hour HepG2 Assay for H2AX Phosphorylation (AID 2282916).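 Note: phospho-histone H2A.x immunostain intensity per cell marking DNA damage.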 The settings on record: imaging, actives raise or lower the signal. An outline of the steps:
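HepG2 cells treated 72 h at 0.39–200 uM, 0.5% DMSO final, duplicates. Formaldehyde-fixed, Triton-permeabilised, immunostained for phospho-H2A.x with Hoechst; fluorescence imaged at 20x, bidirectional fit versus DMSO.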

The nature of assay [11]: APR_HepG2_MitoMembPot_72hr: Apredica 72-hour HepG2 Assay for Mitochondrial Membrane Potential (AID 2282917). The conditions noted are these: imaging, actives raise or lower the signal. Put shortly:
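Membrane potential read by MitoTracker Red CMXRos (250 nM, 30 min, pre-fixation) fluorescence imaging of HepG2 after 72 hr exposure. Ten concentrations, 0.39–200 uM, duplicate wells, 0.5% DMSO; fitted in both directions against DMSO baseline.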

Assay [12] is described as follows: APR_HepG2_MitoticArrest_72hr: Apredica 72-hour HepG2 Assay for Mitotic Arrest (AID 2282918). The settings on record: high-content imaging, actives raise or lower the signal. An outline of the steps: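 HepG2, 72 hr exposure, 0.39–200 uM in duplicate, 0.5% v/v DMSO final. Formaldehyde-fixed, Triton-permeabilized, anti-phospho-histone H3/FITC plus Hoechst. ArrayScan imaging at 20x; curves fit bidirectionally against DMSO baseline.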

Assay [13] is described as follows: APR_HepG2_P-H2AX_24hr: Apredica 24-hour HepG2 Assay for H2AX Phosphorylation (AID 2282920). The settings on record: high-content imaging, actives raise or lower the signal. An outline of the steps: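 HCS fluorescence imaging of phospho-H2A.x immunostain (with Hoechst 33342 nuclear counterstain) in HepG2 after 24 hr compound exposure; 10 concentrations, 0.39–200 uM, duplicate wells, 0.5% v/v DMSO. Gain or loss of signal fitted relative to DMSO baseline.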

A short description of assay [14]: APR_HepG2_StressKinase_72hr: Apredica 72-hour HepG2 Assay for Stress Kinase (AID 2282921). The settings on record: HepG2 stress kinase (phospho-c-Jun) imaging, actives raise or lower the signal. Put shortly:
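HepG2 cells treated 72 hr with 0.39–200 uM compound, 0.5% v/v DMSO, duplicate wells. After formaldehyde fixation and Triton permeabilization, stained with anti-phospho-c-Jun (1:500) and Cy3 secondary, imaged at 20x. Fitted in both directions against DMSO.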

Assay [15] in a line: APR_HepG2_StressKinase_24hr: Apredica 24-hour HepG2 Assay for Stress Kinase (AID 2282922). The settings on record: HepG2 stress kinase (phospho-c-Jun) imaging, actives raise or lower the signal. An outline of the steps:
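HepG2, 24 hr dosing, 0.39–200 uM in duplicate, 0.5% DMSO; formaldehyde fix (3.7%), 0.5% Triton X-100; anti-phospho-c-Jun + Cy3 secondary, Hoechst counterstain; ArrayScan imaging; bidirectional curve fit vs DMSO baseline.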

The nature of assay [16]: APR_HepG2_p53Act_72hr: Apredica 72-hour HepG2 Assay for p53 Activation (AID 2282923).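 Note: average cellular p53 protein immunofluorescence intensity in HepG2 cells.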 The settings on record: high-content imaging, actives raise or lower the signal. An outline of the steps: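 HepG2 cells exposed 72 h to 0.39–200 uM in 0.5% DMSO, duplicates. Fixed, permeabilized cells immunostained for p53 (Cy5) with Hoechst; imaged at 20x, fluorescence analyzed bidirectionally against DMSO.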

A short description of assay [17]: APR_HepG2_MitoMass_72hr: Apredica 72-hour HepG2 Assay for Mitochondrial Mass (AID 2282924).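 Note: MitoTracker Red CMXRos stain intensity per cell imaged as mitochondrial mass.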 The settings on record: high-content imaging, actives raise or lower the signal. An outline of the steps:
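HepG2, 72 hr cmpd, 10 conc 0.39–200 uM in dup, DMSO 0.5% v/v. MitoTracker Red CMXRos 250 nM 30 min pre-fix; formaldehyde 3.7% fix 30 min RT. HCS imaging, gain/loss fit vs DMSO.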

The nature of assay [18]: APR_HepG2_NuclearSize_72hr: Apredica 72-hour HepG2 Assay for Nuclear Size (AID 2282925). The settings on record: high-content imaging, actives raise or lower the signal. Put shortly: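 HepG2; cpd 0.39–200 uM, 10 conc, duplicate; 72 h; DMSO 0.5% v/v; fix 3.7% formaldehyde 30 min RT; Triton permeabilization; Hoechst 2 ug/mL; HCS imaging 20x; nuclear diameter; gain/loss fit vs DMSO.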

Assay [19] can be described thus: APR_HepG2_CellCycleArrest_72hr: Apredica 72-hour HepG2 Assay for Cell Cycle Arrest (AID 2282914). The settings on record: high-content imaging, actives raise or lower the signal. Put shortly: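 HepG2, 72 hr exposure, 10-point 0.39–200 uM, duplicate, 0.5% DMSO final. Fix 3.7% formaldehyde 30 min RT, Triton X-100 0.5%, Hoechst 33342 2 ug/mL. ArrayScan 20x, six fields/well; DNA content per nucleus; bidirectional fit vs DMSO.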

The source made the active and inactive calls. Rule for the calls: active = hit-call score of the fitted dose curve at least 0.9, where 1 is the maximum; inactive = score below 0.9.

A word on the AC50: it is the concentration giving half of the maximal activity seen.

Regarding `Cc1cccc(N)c1N`, the outcome in assay [1], in [2], in assay [3], in [4], in assay [5] and in assay [7] was inactive. For the same compound, the outcome in [8], in assay [11], in [14], in assay [15], in assay [16] and in [17] was inactive. Also, the call in [18] was inactive. The AC50 is 99.9 µM (active) in [6]; 14.1 µM (active) in assay [9]; 56.3 µM (active) in [10]; 19.8 µM (active) in assay [12]; 44.5 µM (active) in assay [13].

Consider `Brc1ccc(Oc2ccccc2)cc1`, for which the result in [1], in [2], in [4], in [5], in assay [6] and in [7] was inactive. Besides, the call in assay [8], in assay [10], in [11], in assay [13], in [14] and in assay [15] was inactive. In addition, the compound was called inactive in assay [16], in [17] and in assay [18]. The AC50 is 114 µM (active) in [3], 109 µM (active) in [9] and 100 µM (active) in assay [12].

For the compound `Oc1ccc2ccc3cccc4ccc1c2c34`, the compound was classed as inactive in assay [1], in assay [2], in assay [4], in assay [14] and in [16]. The AC50 was 77.9 µM (active) in assay [3]; 82.2 µM (active) in assay [5]; 30.6 µM (active) in [6]; 31.9 µM (active) in assay [7]; 49.1 µM (active) in [8]; 84 µM (active) in assay [9]. In addition, the AC50 was 50.3 µM (active) in assay [10]; 75.4 µM (active) in [11]; 63.9 µM (active) in assay [12]; 62.9 µM (active) in assay [13]; 80.8 µM (active) in assay [15]; 46.4 µM (active) in assay [17]. Also, the half-maximal activity concentration (AC50) in assay [18] is 69.6 µM (active).

As for `ClC1=C(Cl)C2(Cl)C3C(Cl)C=CC3C1(Cl)C2(Cl)Cl` (configuration not stated), the half-maximal activity concentration (AC50) is 40.9 µM (active) in assay [1]; 101 µM (active) in assay [2]; 99.2 µM (active) in assay [3]; 68.7 µM (active) in assay [4]; 76.8 µM (active) in assay [5]; 55 µM (active) in [7]. The AC50 was 67.9 µM (active) in assay [8]; 56 µM (active) in assay [9]; 65.9 µM (active) in assay [10]; 51.3 µM (active) in assay [12]; 80.7 µM (active) in assay [13]; 84.8 µM (active) in [14]. Moreover, the AC50 is 63.7 µM (active) in assay [16] and 88.9 µM (active) in [17]. The result in assay [6], in [11], in [15] and in [18] was inactive.

For `C=CCc1ccc2c(c1)OCO2`, the compound was classed as inactive in [1], in assay [2], in [3], in assay [4], in assay [5] and in [7]. Besides, the outcome in assay [8], in assay [9], in [10], in assay [11], in assay [12] and in [13] was inactive. Moreover, the result in [14], in [15], in [16], in [17] and in [18] was inactive. In addition, the AC50 in assay [6] is 0.0311 µM (active).

For `CN(C)C(=O)Nc1ccc(Cl)cc1`, the call in assay [1], in assay [2], in [3], in assay [4], in assay [5] and in [6] was inactive. Moreover, the compound was classed as inactive in [7], in [8], in [9], in assay [10], in [11] and in assay [12]. The call in assay [13], in assay [14], in assay [15], in assay [16], in [17] and in assay [18] was inactive.

Turning to `OCCOCCO`, the compound was called inactive in assay [1], in assay [2], in [3], in assay [4], in assay [5] and in assay [6]. Also, the outcome in [7], in assay [19], in assay [9], in [10], in assay [11] and in assay [12] was inactive. Moreover, the compound was classed as inactive in [13], in assay [14], in assay [15], in assay [17] and in assay [18].

Take `O=C(Nc1ccccc1)c1ccccc1I`: the AC50 in [1] was 49.7 µM (active); in [9] it was 61.8 µM (active). The compound was classed as inactive in assay [2], in assay [3], in assay [4], in assay [5], in [6] and in assay [7]. For the same compound, the compound was called inactive in assay [19], in assay [10], in assay [11], in [12], in assay [13] and in [14]. Besides, the outcome in assay [15], in [17] and in assay [18] was inactive.
